Test results reported in PubChem BioAssay AID1159580 (chemical genetic matrix, 2015).
Where “and” joins values, the source holds several entries; their conditions need not be identical. Equal values may be shown once. Screen size: about 5,500 compounds; about 2,000 (36%) were called active. Inconclusive results (about 18%) are left out. Rule as the data show it: active = normalized growth mostly below about 0.91 (no sharp cut-off); inconclusive = no clear call, values can overlap the other calls; inactive = mostly above about 0.92. The list shows a part of the results.

Experiment: chemical genetic growth profiling, strain panel (AID 1159580);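 also: tested at 20 µM; growth read once vehicle control cultures reached saturation at 30 °C; 1 = growth at the plate median or of vehicle wells; lower values mean less growth of the strain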
Settings: S. cerevisiae deletion strains, growth OD

Measured: normalized growth

C[N+](C)(C)CCOP(=O)([O-])OP(=O)(O)OC[C@H]1OC(n2ccc(N)nc2=O)[C@H](O)[C@@H]1O (some centres not stated)
inactive: locus YAL013W, strain DEP1, hits give low values 0.99 | locus YAL021C, strain ccr4, hits give low values 1 | locus YAL026C, strain drs2, hits give low values 1 | locus YAL030W, strain snc1, hits give low values 0.991 | locus YBL061C, strain skt5, hits give low values 0.983 | locus YBR009C, strain hhf1, hits give low values 1.01 | locus YBR021W, strain FUR4, hits give low values 1.01 | locus YBR023C, strain chs3, hits give low values 0.987 | locus YBR171W, strain sec66, hits give low values 0.962 | locus YBR229C, strain ROT2, hits give low values 1 | locus YBR231C, strain swc5, hits give low values 0.976 | locus YBR279W, strain paf1, hits give low values 0.992 | locus YCL011C, strain gbp2, hits give low values 0.998 | locus YCL016C, strain dcc1, hits give low values 1.01 | locus YCL029C, strain bik1, hits give low values 0.999 | locus YCL061C, strain MRC1, hits give low values 0.972 | locus YCL069W, strain vba3, hits give low values 0.975 | locus YCR088W, strain abp1, hits give low values 0.98 | locus YDL005C, strain med2, hits give low values 0.977 | locus YDL035C, strain GPR1, hits give low values 0.993 | locus YDL040C, strain nat1, hits give low values 0.979 | locus YDL074C, strain BRE1, hits give low values 0.972 | locus YDL101C, strain DUN1, hits give low values 0.999 | locus YDL134C, strain PPH21, hits give low values 1.01 | locus YDL185W, strain tfp1, hits give low values 0.992 | locus YDL192W, strain arf1, hits give low values 1.01 | locus YDR001C, strain nth1, hits give low values 0.978 | locus YDR069C, strain doa4, hits give low values 0.976 | locus YDR101C, strain arx1, hits give low values 0.989 | locus YDR137W, strain rgp1, hits give low values 0.991 | locus YDR150W, strain NUM1, hits give low values 1 | locus YDR159W, strain sac3, hits give low values 1 | locus YDR162C, strain NBP2, hits give low values 0.981 | locus YDR195W, strain ref2 0.94 | locus YDR297W, strain sur2, hits give low values 0.989 | locus YDR318W, strain mcm21, hits give low values 1.01 | locus YDR334W, strain swr1, hits give low values 0.974 | locus YDR335W, strain msn5, hits give low values 0.991 | locus YDR388W, hits give low values 1 | locus YDR392W, strain spt3, hits give low values 1.05 | locus YDR502C, strain sam2, hits give low values 0.995 | locus YEL003W, strain gim4, hits give low values 0.986 | locus YEL037C, strain rad23, hits give low values 0.976 | locus YEL061C, strain CIN8 (second series), hits give low values 0.971 | locus YEL061C, strain CIN8, hits give low values 0.996 | locus YER015W, strain faa2, hits give low values 1 | locus YER016W, strain bim1, hits give low values 0.985 | locus YER110C, hits give low values 1 | locus YER111C, strain swi4, hits give low values 0.978 | locus YER155C, strain BEM2 (second series), hits give low values 0.98 | locus YER155C, strain BEM2, hits give low values 0.995 | locus YER167W, strain BCK2, hits give low values 1.02 | locus YFR010W, strain ubp6, hits give low values 0.974 | locus YGL078C, strain dbp3, hits give low values 0.998 | locus YGL086W, strain mad1, hits give low values 1.01 | locus YGL167C, strain pmr1, hits give low values 0.973 | locus YGL173C, strain kem1, hits give low values 0.983 | locus YGL227W, strain vid30, hits give low values 0.973 | locus YGL240W, strain doc1, hits give low values 0.969 | locus YGL248W, strain PDE1, hits give low values 1.02 | locus YGL253W, strain hxk2, hits give low values 0.993 | locus YGR078C, strain PAC10, hits give low values 0.997 | locus YGR135W, strain pre9, hits give low values 0.987 | locus YGR229C, strain SMI1, hits give low values 0.98 | locus YGR252W, strain gcn5, hits give low values 1.02 | locus YHR013C, strain ard1, hits give low values 0.969 | locus YHR027C, strain rpn1, hits give low values 0.992 | locus YHR030C, strain SLT2, hits give low values 0.998 and 1 | locus YHR079C, strain IRE1 (second series), hits give low values 1.01 | locus YHR079C, strain IRE1, hits give low values 1.01 | locus YHR094C, strain hxt1, hits give low values 0.997 | locus YHR129C, strain ARP1, hits give low values 1.01 | locus YHR142W, strain chs7, hits give low values 0.98 | locus YHR200W, strain rpn10, hits give low values 1 | locus YIL066C, strain RNR3, hits give low values 0.995 | locus YIL073C, strain SPO22, hits give low values 1.06 | locus YIL125W, strain kgd1, hits give low values 1 | locus YIR030C, strain dcg1, hits give low values 0.999 | locus YJL092W, strain hpr5, hits give low values 0.974 | locus YJL095W, strain BCK1 (second series), hits give low values 0.99 | locus YJL095W, strain BCK1, hits give low values 0.987 and 0.994 | locus YJL115W, strain asf1, hits give low values 0.977 | locus YJL129C, strain trk1, hits give low values 0.99 | locus YJL134W, strain LCB3, hits give low values 1 | locus YJL154C, strain vps35, hits give low values 0.981 | locus YJL164C, strain tpk1, hits give low values 1 | locus YJL166W, strain qcr8, hits give low values 0.963 | locus YJL168C, strain set2, hits give low values 1 | locus YJL187C, strain SWE1 (second series), hits give low values 1 | locus YJL187C, strain SWE1, hits give low values 0.993 | locus YJR043C, strain POL32, hits give low values 1.02 | locus YJR066W, strain TOR1, hits give low values 0.952
